Compounds with a hit are over-represented: about 4.7% of the library has one in this group of screens.
ATXN2 expr inh – reduces ATXN2 reporter expression in HEK-293 cells. HEK-293 ATXN2-luciferase reporter, luminescence, 24 h. Potency, µM (highest dose often 57 µM), inactives show at the top dose activity change, negative = inhibition, most hits filed as inhibitors. actives 0.72% (n = 360,000). AID 1745845; further: potency means the concentration at half of the fitted maximal effect; on the % scale 0 is the no-effect control and ±100 the full control effect; nearly all actives have a fitted effect of over 55% in size
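ATXN2-luciferase reporter cells (luciferase flanked by upstream and downstream ATXN2 gene portions) were treated 24 h at 37 °C with compounds at up to 57 uM. SteadyGlo luminescence gave expression; GF-AFC fluorescence gave viability.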
HepG2 tox – kills HepG2 cells in TGF-b inhibitor counter-screen; HepG2 CAGA-GFP viability, ATP luminescence, 18 h; Potency, µM (titrated, usually from 46.1 µM), without a hit: top-dose activity change, negative = cytotoxicity, actives largely listed as cytotoxic; actives 0.76% (n = 410,000); AID 588856; further: potency means the concentration at half of the fitted maximal effect
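HepG2 CAGA-GFP cells (1000/well, DMEM with 1% FBS) received compound, then TGF-beta at 500 pg/mL final, and were incubated 18 hours at 37 degrees C. Viability was read by CellTiter-Glo luminescence. Media-only wells were set as complete cell-killing and DMSO as no toxicity.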
D3 ag – activates the human D3 dopamine receptor | D3R DiscoveRx beta-arrestin cells, luminescence, 90 min | max activation, % | actives 0.58% (n = 410,000) | P35462; in the data active means max activation above about 30%; further: 0% is about no effect
Target sequence (P35462 whole entry, looked up): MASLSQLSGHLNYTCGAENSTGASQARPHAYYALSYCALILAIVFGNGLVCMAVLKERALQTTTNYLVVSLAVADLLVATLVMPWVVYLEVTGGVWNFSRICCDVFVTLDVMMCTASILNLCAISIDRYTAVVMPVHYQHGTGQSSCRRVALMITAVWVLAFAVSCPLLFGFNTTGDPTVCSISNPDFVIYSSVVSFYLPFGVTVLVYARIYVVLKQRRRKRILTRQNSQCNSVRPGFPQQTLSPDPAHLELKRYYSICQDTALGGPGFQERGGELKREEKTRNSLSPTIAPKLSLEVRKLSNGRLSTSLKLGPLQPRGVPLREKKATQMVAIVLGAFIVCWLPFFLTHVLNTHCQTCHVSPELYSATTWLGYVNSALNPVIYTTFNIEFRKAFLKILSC
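Cells at 1500/well, incubated overnight, then treated with pinned compounds (dopamine as control) for 90 min at 37 degrees C. DiscoveRx reagent added for 30 - 60 minutes at room temperature; luminescence read.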
D3 antag – antagonists of human D3 dopamine receptor; D3R cells, DiscoveRx beta-arrestin luminescence, antagonist mode; active compounds read low; actives 2.5% (n = 360,000); max response, negative = inhibition, %; AID 652054; P35462; in the data active means max response below about -50%; inconclusive means no clear call, values can overlap the other calls; further: on the % scale 0 is the no-effect control and ±100 the full control effect
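Cells plated overnight at 1500 cells/well, then exposed to library compounds with dopamine controls for 90 minutes at 37 degrees C. DiscoveRx reagent added for 30–60 minutes at room temperature; luminescence read, quantitative HTS format.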
TGFb SMAD3 inh – TGF-b pathway inhibition. HepG2 CAGA-GFP TGF-b/SMAD3 reporter, GFP fluorescence, 18 h; TGF-beta stimulated, 500 pg/mL final. Potency, µM (series often up to 46.1 µM), for the others: top-dose activity, negative = inhibition, actives largely listed as inhibitors. actives 1.2% (n = 410,000). AID 588855; further: potency means the concentration at half of the fitted maximal effect; on the % scale 0 is the no-effect control and ±100 the full control effect; nearly all actives have a fitted effect of over 65% in size
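HEPG2 CAGA-GFP cells (1000/well, DMEM with 1% FBS) were pre-incubated 2 h at 37 degrees C, given compound by pin tool, then stimulated with TGF-beta at 500 pg/mL final for 18 h before per-cell GFP fluorescence imaging.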
S2 tox – reduces viability in counter-screen for ATXN expression inhibitors; S2 cells (HEK-293 line with an ATXN2-luciferase reporter) viability, CellTiter-Fluor protease fluorescence, 24 h; Potency, µM (top dose mostly 56.7 µM), actives largely listed as cytotoxic; actives 0.49% (n = 400,000); further: potency means the concentration at half of the fitted maximal effect; nearly all actives have a fitted effect of over 40% in size
* hit, by the source's call. Unless noted, the call rests on the fitted dose curve; in most records, active means well fitted curve in the direction sought with a large enough effect; inconclusive means small, poorly fitted or top-dose-only effect, or another doubt; inactive means no such curve, though single readings can be large; an effect the other way counts as inactive or inconclusive.

COc1ccc(/C=C/C(=O)c2ccccc2)cc1COc1ccc(F)cc1 was read as ATXN2 expr inh inconclusive, HepG2 tox -18%, D3 ag 6, D3 antag 2, TGFb SMAD3 inh 1% and S2 tox inconclusive.
Screening Cc1c(Cl)cccc1N1CC(c2nc3ccccc3n2Cc2ccccc2F)CC1=O (stereo unspecified) returned ATXN2 expr inh 0%, HepG2 tox -31%, D3 ag -3, TGFb SMAD3 inh inconclusive and S2 tox 32µM*.
C[C@@H](NC(=O)c1nc[nH]c1C(=O)N[C@@H](Cc1ccccc1)C(=O)OC(C)(C)C)c1ccccc1 was read as ATXN2 expr inh inconclusive, HepG2 tox -58%, D3 ag 0, D3 antag -25 and TGFb SMAD3 inh inconclusive.
`CCOc1cc(CNC(=O)c2ccc3c(c2)N(C)C(=O)C2CCCCN32)ccc1OC` (stereo unspecified) gave ATXN2 expr inh 15%, HepG2 tox -11%, D3 ag -11, TGFb SMAD3 inh 15% and S2 tox inactive.
Cc1ccc(CNC(=O)c2cnn3c(C)c(Cc4c(F)cccc4Cl)c(C)nc23)cc1 was read as ATXN2 expr inh -26%, HepG2 tox -11%, D3 ag -11, TGFb SMAD3 inh 10% and S2 tox inconclusive.
Screening CC(=O)Nc1ccc(-c2nnc3n(CC(C)C)c(=O)c4ccccc4n23)cc1 returned ATXN2 expr inh -6%, HepG2 tox -2%, D3 ag -3, TGFb SMAD3 inh -5% and S2 tox inactive.
`CC1(C)C(=O)Nc2ccccc2N1C(=O)Cn1ncc(Cl)c(Cl)c1=O` gave HepG2 tox -22%, D3 ag 2, D3 antag -13, TGFb SMAD3 inh -10% and S2 tox 20µM*.
For CC1(C)C/C(=N\NC(=S)Nc2ccccc2F)c2cc(O)ccc2O1 the results were ATXN2 expr inh -36%, HepG2 tox -45%, D3 ag -8, D3 antag -53* and TGFb SMAD3 inh inconclusive.
Cc1noc(NS(=O)(=O)c2ccc(NC(=O)C(Cl)(Cl)Cl)cc2)c1C was read as ATXN2 expr inh 6%, HepG2 tox 2%, D3 ag 0, D3 antag -1, TGFb SMAD3 inh 16% and S2 tox inactive.
For CCN1CCc2c(sc(-n3cccc3)c2C(C)NC(=O)Nc2ccc(C(=O)OC)cc2)C1 (stereo unspecified) the results were HepG2 tox -30%, D3 ag -25 and TGFb SMAD3 inh 10µM*.
CCOc1ccc(C2=C(C(C)=O)Sc3nnc(C)n3N2C(C)=O)cc1 was read as HepG2 tox -58%, D3 ag -11 and TGFb SMAD3 inh 7.9µM*.
For Cc1ccccc1C(=O)c1cccn1CC(=O)NCCN1CCN(c2cccc(C)c2C)CC1 the results were ATXN2 expr inh inconclusive, HepG2 tox 13µM*, D3 ag 0, D3 antag inconclusive, TGFb SMAD3 inh inconclusive and S2 tox inconclusive.
For COc1cc(Cl)cc(/C=C/c2ccc3cccc(O)c3n2)c1OC the results were ATXN2 expr inh -15%, HepG2 tox -15%, D3 ag -1, D3 antag -94*, TGFb SMAD3 inh 4% and S2 tox inconclusive.
For CSc1ccc(-c2nc3ncccn3c2Nc2ccc(C)c(C)c2)cc1 the results were HepG2 tox -2%, D3 ag 8 and TGFb SMAD3 inh 0%.
Screening O=C1CC(SCc2nc3ccccc3[nH]2)C(=O)N1c1ccc(F)cc1 (stereo unspecified) returned ATXN2 expr inh 1%, HepG2 tox 1%, D3 ag -4, D3 antag -66*, TGFb SMAD3 inh -2% and S2 tox inactive.
